Measured values from PubChem BioAssay (NCATS).
Records with an inconclusive call do not appear. Values without a mark were called inactive. Calls of active or inactive are those of the source. Calls follow the shape of the dose curve; as a rule, active = well fitted activation curve with a large enough effect in the main read-out, with a control signal flat (not every such curve was filed as active); inconclusive = small, poorly fitted or top-dose-only effect, or effect the other way, or a change in a side signal; inactive = flat fitted curve, though single readings scatter.

molecular target: 3',5'-cyclic-AMP phosphodiesterase 4B (Homo sapiens) (UniProt Q07343); assay: qHTS Assay for Inhibitors of PDE-IV (AID 607); conditions: HEK293 ACTOne CNG channel cells, membrane potential fluorescence; series mostly up to 22.9 µM; activation (PDE inhibition): at the top concentration; also: % of control where 0% means no effect
Source text: NIH Chemical Genomics Center [NCGC]
NIH Molecular Libraries Screening Centers Network [MLSCN]
The cyclic nucleotide phosphodiesterases (PDEs) are proteins that catalyze hydrolysis of 3', 5'-cyclic nucleotides, such as cyclic adenosine monophosphate (cAMP) and cyclic guanosine monophosphate (cGMP), to their corresponding 5'-nucleotide monophosphates. These enzymes play an important role in controlling cellular concentrations of cyclic nucleotides and have a central role in a variety of intracellular signaling events. cAMP PDEs are emerging as a promising class of drug targets in asthma and cardiovascular disease therapeutic areas.
There are no commercially available cell-based screening assays for PDE inhibitors: currently biochemical assays are done using pure substrates (cAMP or cGMP) and purified recombinant PDE enzymes. As with other biochemical screens on intracellular targets, false positives and false negatives may result from issues involving cell membrane permeability, cellular metabolism, and the like.
Here we report the development of a cell-based screening assay for cAMP phosphodiesterase (PDE) inhibitors. The assay is based on the BD ACTOne# technology (BD Biosciences) which utilizes a modified cyclic nucleotide-gated channel (CNG) to monitor intracellular cAMP changes in live cells. The CNG channel is localized on the plasma membrane, and opens when the intracellular cAMP level increases, resulting in ion flux and cell membrane depolarization. The influx of cations through the CNG channel can be quantified using membrane potential (MP) dyes. We modified the BD ACTOne technology to allow the detection of PDE inhibitors, and performed an inhibitor screen for PDE-IV, which is expressed endogenously in HEK293 cells. We optimized this assay in homogeneous 1536-well plate assay format for high throughput screening.
NCGC Assay Protocol Summary:
The medium contained 10% FBS (Invitrogen), 2 mM L-glutamine, and 250 ug/ml G418 (Cellgro) and 1 ug/ml puromycin (Clontech). ACTOneTM parental cells (BD Biosciences) were maintained in the same medium without puromycin.
The activity of the CNG channel was measured by BD ACTOneTM membrane potential dye kit (BD Biosciences). Forskolin, a positive control for cAMP activation and RO 20-1724, a PDE inhibitor, were both purchased from Sigma and solublized in DMSO.
Sequence,Parameter,Value,Description
1,Reagent,3 uL,1000 cells/well 1536 TC treated Black plate
3,Compound,0.5 uL,Kalypsys dispense RO 20-1724 100 uM final [A]
4,Reagent,3 uL,BD membrane potential dye
6,Compound,23 nL,Final concentration was 0.7nM to 22.9uM
8,Detector,EX 535 / EM 590 [B],Envision
Footnotes: [A] The stock 2 mM RO 20-1724 PDE inhibitor was made in 10 % DMSO. Parental cell line received 10 uM forskolin + 100 uM RO. [B] Envsion settings: Bottom Excitation 535/20 nm top emission 590/20, gain of 150 and 5 flashes per well.
Keywords: PDE, PDE-IV, cytotoxicity, flourescence, MLSMR, MLSCN, NIH Roadmap, qHTS, NCGC

3',5'-cyclic-AMP phosphodiesterase 4B (Homo sapiens), sequence (Q07343 whole entry, looked up): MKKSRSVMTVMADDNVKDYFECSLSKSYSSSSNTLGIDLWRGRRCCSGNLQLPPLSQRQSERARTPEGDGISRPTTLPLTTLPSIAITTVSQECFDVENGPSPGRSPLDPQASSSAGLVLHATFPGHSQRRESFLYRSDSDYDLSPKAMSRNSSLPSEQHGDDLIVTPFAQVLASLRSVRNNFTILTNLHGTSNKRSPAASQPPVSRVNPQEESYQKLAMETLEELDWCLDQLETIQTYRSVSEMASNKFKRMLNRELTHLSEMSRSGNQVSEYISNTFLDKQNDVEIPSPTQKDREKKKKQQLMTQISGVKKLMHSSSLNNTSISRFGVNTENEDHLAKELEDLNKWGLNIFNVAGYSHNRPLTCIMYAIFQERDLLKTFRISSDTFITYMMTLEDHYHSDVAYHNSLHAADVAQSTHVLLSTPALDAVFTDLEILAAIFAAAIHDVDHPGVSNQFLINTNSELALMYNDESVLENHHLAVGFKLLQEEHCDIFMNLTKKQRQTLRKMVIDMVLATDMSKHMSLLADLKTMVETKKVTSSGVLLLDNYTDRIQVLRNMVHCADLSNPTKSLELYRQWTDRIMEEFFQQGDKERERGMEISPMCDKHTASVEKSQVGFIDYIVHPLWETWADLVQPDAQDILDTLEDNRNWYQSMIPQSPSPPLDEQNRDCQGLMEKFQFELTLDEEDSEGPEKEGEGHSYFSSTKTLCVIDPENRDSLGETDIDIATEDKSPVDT

`O=C1Cc2c([nH]c3ccc(Br)cc23)-c2ccccc2N1` was tested, and the Potency was “inactive”.
With `NS(=O)(=O)c1cccc2c1c([N+](=O)[O-])cc1nc(O)c(O)nc12` the Potency was “inactive”.
For `N[C@H](C(=O)O)c1cc(O)cc(O)c1`, the Potency was “inactive”.
In the case of `NC(N)=NC(N)=Nc1ccccc1`, the Potency is reported as “inactive”.
In the case of `NC(N)=NC(N)=Nc1cccc(Cl)c1`, the Potency is reported as “inactive”.
With `S=C(S)N1CCCC1` the Potency was “inactive”.
For `C=C1C(=O)O[C@@H]2[C@H]3O[C@]3(C)CCC=C(C)CC[C@@H]12`, the Potency was “inactive”.
`CC(=O)N[C@@H](Cc1c[nH]c2ccccc12)C(=O)OCc1cc(C(F)(F)F)cc(C(F)(F)F)c1` was tested, and the Potency was “inactive”.
In the case of `COc1ccc(-c2ccc(N)[n+](CCCC(=O)O)n2)cc1`, the Potency is reported as “inactive”.
`CCCc1c(-c2ccc(O)cc2)nn(-c2ccc(O)cc2)c1-c1ccc(O)cc1` was tested, and the Potency was “inactive”.

Going from `COc1ccc(NC(=O)c2ccc(-c3ccc(-c4noc(C)n4)cc3C)cc2)cc1N1CCN(C)CC1` to `Cc1cc2c(cc1Cl)N(C(=O)Nc1ccnc3ccccc13)CC2`, the “activation (PDE inhibition)” value falls from 19.2% to 12.4%.

First: O=C1Nc2ccc(I)cc2/C1=C/c1cc(Br)c(O)c(Br)c1
Second: O=C(O)Cc1c[nH]c2ccc(O)cc12
The “activation (PDE inhibition)” value of the first is lower: -21.8% for the first, -12.1% for the second.

Compared with `CCSC(=N)N`, `CC(N)=O` is lower in “activation (PDE inhibition)” value: -3.16% for the first, -15% for the second.

Compared with `CC[N+](CC)(CC)CC(=O)Nc1c(C)cccc1C`, `COc1cc(CNC(=O)CCCCCCC(C)C)ccc1O` is higher in “activation (PDE inhibition)” value: -11.4% for the first, 12.3% for the second.

First: CCCCCCCC/C=C\CCCCCCCC(=O)NCCc1ccc(O)c(O)c1
Second: CCCCCCCCCCCCCCSCC(=O)O
The “activation (PDE inhibition)” value of the first is lower: -8.11% for the first, -6.05% for the second.

Going from `NC(=O)CNCCC(c1ccccc1)c1ccccc1` to `O=C(O)C1=CCCN(CCON=C(c2ccccc2)c2ccccc2)C1`, the “activation (PDE inhibition)” value falls from 17.6% to -25.3%.

Compared with `O=c1[nH]c(=O)c2nc3ccccc3nc2[nH]1`, `Nc1nc2[nH]c(=O)cnc2c(=O)[nH]1` is lower in “activation (PDE inhibition)” value: 1.14% for the first, -19.6% for the second.

Compared with `N#Cc1cc2nc(O)c(O)nc2cc1[N+](=O)[O-]`, `N#C/C(=C\c1ccc(O)c(O)c1)C(=O)NCCc1ccccc1` is lower in “activation (PDE inhibition)” value: -2.44% for the first, -2.69% for the second.

First: O=C(O)c1cccnc1C(=O)O
Second: NC(=O)c1ccccc1
The “activation (PDE inhibition)” value of the first is lower: -8.22% for the first, -3.45% for the second.

Going from `Nc1ccc(N2C(=O)c3ccccc3C2=O)c(Cl)c1` to `Cn1c(=O)c2[nH]c(-c3ccc(S(=O)(=O)O)cc3)nc2n(C)c1=O`, the “activation (PDE inhibition)” value rises from -4.26% to 3.08%.

Going from `O=C(O)C1=CC(=C(c2ccc(O)c(C(=O)O)c2)c2ccc(O)c(C(=O)O)c2)C=CC1=O` to `Fc1ccc(CN(C2=NCCN2)c2c(Cl)cccc2Cl)cc1`, the “activation (PDE inhibition)” value falls from 9.41% to -5.33%.

First: NOCC(=O)O
Second: C=CC[C@H](N)C(=O)O
The “activation (PDE inhibition)” value of the first is lower: -30.3% for the first, 4.57% for the second.

First: NC1(C(=O)O)CC1
Second: CCN(CC)CCOC(=O)c1cc(Cl)c(N)cc1OC
The “activation (PDE inhibition)” value of the first is lower: 3.69% for the first, 10.1% for the second.

Going from `NCCCCN=C(N)N` to `CCN(CC)CCCCCCCCOC(=O)c1cc(OC)c(OC)c(OC)c1`, the “activation (PDE inhibition)” value rises from 10.5% to 15.6%.

Compared with `Nn1nnc2ccccc21`, `C[N+](C)(C)CC=O` is lower in “activation (PDE inhibition)” value: -0.285% for the first, -4.41% for the second.
